# Results reported in article PMC4336329 (PLoS ONE, 2015).
# About 2,200 (0.71%) of roughly 310,000 compounds showed an effect of 50% or more. Effects have a minus sign here. Only a selection was taken, and strong results are over-represented in it overall.
# Biological target: human ether-à-go-go-related gene (hERG) potassium channel (human, UniProt Q12809)
# Assay: primary screen, population patch clamp on CHO cells stably expressing hERG; higher = less effect of the substance
# Sequence of human ether-à-go-go-related gene (hERG) potassium channel (Q12809 whole entry, looked up): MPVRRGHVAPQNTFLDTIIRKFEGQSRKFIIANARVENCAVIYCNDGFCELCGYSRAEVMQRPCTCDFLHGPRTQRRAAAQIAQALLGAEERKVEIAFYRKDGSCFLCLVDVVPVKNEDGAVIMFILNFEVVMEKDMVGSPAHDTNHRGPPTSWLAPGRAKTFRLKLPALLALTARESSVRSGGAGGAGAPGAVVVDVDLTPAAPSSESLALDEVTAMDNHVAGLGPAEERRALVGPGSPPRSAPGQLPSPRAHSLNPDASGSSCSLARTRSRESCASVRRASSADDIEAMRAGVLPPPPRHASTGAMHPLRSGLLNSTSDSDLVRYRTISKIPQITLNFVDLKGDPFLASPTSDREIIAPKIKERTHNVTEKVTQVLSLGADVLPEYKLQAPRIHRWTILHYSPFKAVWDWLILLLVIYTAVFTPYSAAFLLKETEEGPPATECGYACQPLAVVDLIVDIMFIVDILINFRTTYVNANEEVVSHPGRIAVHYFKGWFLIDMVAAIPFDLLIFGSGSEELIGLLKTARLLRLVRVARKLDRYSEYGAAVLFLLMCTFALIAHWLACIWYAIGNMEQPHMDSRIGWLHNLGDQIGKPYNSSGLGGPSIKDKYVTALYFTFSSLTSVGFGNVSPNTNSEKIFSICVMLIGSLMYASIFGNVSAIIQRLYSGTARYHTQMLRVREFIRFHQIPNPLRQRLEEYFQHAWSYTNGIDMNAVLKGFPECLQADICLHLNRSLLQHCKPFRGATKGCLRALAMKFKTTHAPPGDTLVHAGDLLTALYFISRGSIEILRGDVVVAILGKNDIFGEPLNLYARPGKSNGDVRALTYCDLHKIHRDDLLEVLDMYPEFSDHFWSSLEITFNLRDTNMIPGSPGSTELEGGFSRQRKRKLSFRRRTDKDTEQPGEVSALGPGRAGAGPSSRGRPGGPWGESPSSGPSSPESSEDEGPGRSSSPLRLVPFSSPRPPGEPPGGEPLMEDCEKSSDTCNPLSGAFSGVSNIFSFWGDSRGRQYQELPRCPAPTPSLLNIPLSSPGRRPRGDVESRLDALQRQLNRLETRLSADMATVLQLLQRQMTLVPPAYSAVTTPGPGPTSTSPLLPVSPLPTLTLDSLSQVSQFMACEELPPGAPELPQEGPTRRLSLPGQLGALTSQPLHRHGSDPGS
row,SMILES,"hERG current change (%, negative = inhibition) at 1uM"
1,COc1ccc(C2c3ccc4ccccc4c3Oc3ncn(CCO)c(=N)c32)cc1 (centres unmarked),-61.7%
2,CCOc1ccccc1Nc1nc(N)nc(CN2CCCCC2C)n1 (centres unmarked),-9.01%
3,Nc1cccc2c1C(=O)N(C(=O)c1cccc(S(=O)(=O)N3CCCC3)c1)C2=O,12.5%
4,Cc1cccc2nc(-c3ccco3)c(Nc3ccc4c(c3)OCO4)n12,5.48%
5,O=C(Cc1ccccc1)N1CCN(C2CCCCCC2)CC1.O=C(O)C(=O)O,4.29%
6,CCOC(=O)C1CCN(C2CC(=O)N(c3ccc(OCC)cc3)C2=O)CC1 (centres unmarked),2.22%
7,C=CCn1c(SCC(=O)O)nnc1-c1cccs1,9.03%
8,CSc1ccccc1C(=O)N1CCN(S(=O)(=O)c2sc(C(=O)O)c(C)c2C(=O)O)CC1,0.019%
9,COc1ccc(C(=O)NC2CC2)cc1OC1CCN(Cc2cnn(C)c2C)CC1,-2%
10,C=CC(=O)NC(C)(C)CCN1CCOCC1,8.55%
11,N#Cc1ccccc1OCCCN1CCC(Cc2ccccc2)CC1.O=C(O)C(=O)O,-83%
12,Cc1[nH]n(-c2ccc([N+](=O)[O-])cc2)c(=O)c1C=NCCN1CCN(C(=O)c2ccc(F)cc2)CC1,-81.7%
13,CN1CCN(C(=O)/C(=C/c2cccc([N+](=O)[O-])c2)NC(=O)c2ccccc2)CC1,-46.5%
14,COc1ccc(N(C(=O)/C=C/c2ccccc2)C2=CC3CCC(C2)N3C)cc1.Cl (centres unmarked),-70.3%
15,CCCC(=O)OC(C(=O)Nc1cc(C(F)(F)F)ccc1Cl)c1ccccc1 (centres unmarked),5.1%
16,COc1ccc(NC(=O)c2ccc(NC(=O)c3cccs3)cc2)cc1,0.302%
17,CCOCCn1c(SC(C)C(C)=O)nc2c1c(=O)[nH]c(=O)n2C (centres unmarked),-0.132%
18,Cc1ccccc1NC(=O)NCCc1ccc(Cl)cc1,8.42%
19,N#Cc1ccc(OCC(O)CN2CCN(C(c3ccccc3)c3ccccc3)CC2)cc1 (centres unmarked),-69.5%
20,Cc1[nH]c2ccccc2c1/C=C/c1nc2ccccc2c(=O)n1-c1cccc([N+](=O)[O-])c1,8.08%
21,CSCCC(NC(=O)COc1ccccc1)C(=O)NCCOc1ccc(C)cc1 (centres unmarked),3.41%
22,CC(=O)CCc1ccc(OCCCCN2CCC(Cc3ccccc3)CC2)cc1.O=C(O)C(=O)O,-68.3%
23,N=c1c(C(=O)NCc2ccco2)cc2c(=O)n3ccccc3nc2n1CC1CCCO1 (centres unmarked),-84.3%

row,SMILES,"hERG current change (%, negative = inhibition) at 1uM"
1,c1cc2c3c(cccc3c1)C(N1CCOCC1)=N2,-0.83%
2,Cc1[nH]n(-c2ccc([N+](=O)[O-])cc2)c(=O)c1C=NCCN1CCN(C(=O)c2ccccc2F)CC1,-34.2%
3,COCCn1c(SCc2ccccc2)nc2c1c(=O)[nH]c(=O)n2C,11.8%
4,CCN(CC)CCN1C(=O)Cn2c(C)c(C)c3cccc1c32.Cl,-12.2%
5,Cc1ccccc1C(=O)Nc1ccnn1C1CCN(CC2CC=CCC2)CC1 (centres unmarked),-33.5%
6,COc1ccc(CC(=O)N2CCC(n3nccc3NC(=O)C3CC3)CC2)cc1,13.3%
7,O=[N+]([O-])c1ccc(N2CCN(c3ccc(F)cc3)CC2)cc1,5.71%
8,COCc1c(C(=O)NCc2ccccc2CN2CCCC2)oc2ccccc12,-34%
9,CCOC(=O)CNC(=O)Cn1cnc2c(nnn2-c2cccc(Cl)c2)c1=O,-0.825%
10,Cc1ccc(-c2csc3ncnc(N4CCN(C)CC4)c23)cc1C,10.8%
11,CCOc1ccc(CN2CCN(Cc3ccsc3)C(CCO)C2)cc1CO (centres unmarked),-17.3%
12,Cc1sc(NC(=O)CCl)c(C(=O)c2ccccc2)c1C,15.1%
13,Cc1ccc(-c2nn3c(C)nnc3s2)cc1NC(=O)COc1ccc(Cl)cc1,-74.3%
14,CCCCCCCNC(=O)C1(CC2CC(c3ccc(Cl)cc3)=NO2)CCN(C(=O)OC(C)(C)C)CC1 (centres unmarked),18.9%
15,CCN1CCC(n2nccc2NC(=O)c2ccccc2Cl)CC1,10.5%
16,CCOc1cc(/C=C2\C(=O)ON=C2c2ccccc2)cc(Br)c1O,10.4%
17,CC1CCN(CCc2nc3cc(NS(=O)(=O)c4ccc(F)cc4)ccc3n2C)CC1,-54.8%
18,CCOc1ccccc1N1CC(O)=C(c2nc3ccccc3s2)C1=N,5.48%
19,CN(C)S(=O)(=O)c1ccc(C(=O)NCC(C)(C)CN=C2NS(=O)(=O)c3ccccc32)cc1,1.35%
20,Cc1ccc(C(=O)c2c3ccc(C(F)(F)F)cc3[n+]([O-])n2CCC[NH3+])cc1.O=C([O-])C(F)(F)F,-64.4%
21,CC1CC(c2ccccc2)n2nc(NC(=O)CCc3ccccc3)nc2N1 (centres unmarked),-1.41%
22,O=C(NC(CC(=O)N1CCN(c2ccccc2O)CC1)c1ccccc1)c1ccccc1Cl (centres unmarked),-15.6%
23,COc1ccc(S(=O)(=O)N2CCC(Nc3ccccc3Cl)CC2)cc1,28.1%

row,SMILES,"hERG current change (%, negative = inhibition) at 1uM"
1,O=C(NCc1ccco1)C1CCN(S(=O)(=O)c2ccccc2C(F)(F)F)CC1,12.6%
2,CC(C)Oc1cccc(C(=O)C2CCCN(C(=O)c3cncs3)C2)c1 (centres unmarked),4.28%
3,Fc1ccc(OCCOCCN2CCNCC2)cc1.O=C(O)C(=O)O,10.4%
4,COc1ccc(C2CC(=O)C(C=NCCO)=C(O)C2)cc1OC (centres unmarked),13.4%
5,Cc1ccccc1-[n+]1c(-c2ccccc2)cc(-c2ccccc2)cc1-c1ccccc1.[O-][Cl+3]([O-])([O-])[O-],-55.8%
6,Cc1ccc(N(CC(=O)NCC2CCCO2)C(=O)Cn2nnc(-c3cccs3)n2)cc1 (centres unmarked),2.07%
7,O=C(O)c1ccc(N/N=C/c2ccncc2)cc1,10%
8,O=C(Cn1cc2c(n1)CCCCC2)N1CCCCC1,9.12%
9,CCOc1ccc(NC(=O)CN2CCN(c3ccc(F)cc3)CC2)cc1,11.4%
10,CCOC(=O)C1(Cc2ccccc2)CCN(Cc2nccn2CC)CC1,8.81%
11,O=C(N/C(=C\c1ccc([N+](=O)[O-])cc1)C(=O)N1CCCCC1)c1ccc(Br)o1,-53.4%
12,COCCn1c(SCC(=O)N2CCCCC2)nc2ccccc2c1=O,-30.8%
13,Fc1ccc(NC(=S)NCCN2CCOCC2)c(F)c1F,12.2%
14,COc1ccc(CN2C3CCCC2CC(NC(=O)Nc2cccc(C)c2)C3)cc1 (centres unmarked),-71.5%
15,COCCCNC(=O)c1cc2c(=O)n(C)c3ccccc3c2n1C,-8.02%
16,O=C(CCc1ccccc1)Nc1cc2c3c(c1)CCC(=O)N3CCC2,-1.85%
17,COc1ccc(/C=C2\N=C3CCCCCN3C2=O)cc1OC,14.8%
18,CCC(=O)OC1(c2ccccc2)C(C)CN(C)CC1C.Cl (centres unmarked),8.82%
19,O=C(COC(=O)c1c[nH]c2ccccc12)Nc1ccc(F)cc1,-1.51%
20,CN(C)c1ccc(NS(=O)(=O)c2ccc(Cl)cc2)cc1,6.28%
21,COc1ccc(NC(=O)CN(C)C(=O)CCCc2nc3ccccc3s2)cc1,-15.7%
22,COC(=O)c1c(NC(=O)c2nn(C)cc2Cl)sc2c1CCCC2,19.3%
23,Cc1ccccc1OCc1n(CC(=O)OC2CC(C)CCC2C(C)C)c2ccccc2[n+]1C.[Cl-] (centres unmarked),-1.86%

row,SMILES,"hERG current change (%, negative = inhibition) at 1uM"
1,COc1ccc(N2CCN(CCCNC(=O)CN3CCN(Cc4ccccc4C)C3=O)CC2)cc1,-16.7%
2,COc1ccc(CN2CCC(CO)(Cc3ccccc3C(F)(F)F)CC2)c(F)c1,-53%
3,Cc1cc(C(=O)N2CCCC(N3CCN(c4ccccc4C)CC3)C2)n(C)n1 (centres unmarked),-87.7%
4,Cc1cc(O)c(C(C)C)cc1NC(=O)Cn1nc(C)c2ccccc2c1=O,-6.85%
5,O=C(NCC1CCN(Cc2ccccc2Cl)CC1)Nc1cccc(Cl)c1,-62.3%
6,CC(C)Oc1ccc(CCC(=O)N/N=C/c2ccc3c(c2)OCO3)cc1,16.1%
7,COc1ccc(C(=O)C(Sc2nnc(C)c(=O)[nH]2)c2ccc(OC)cc2)cc1 (centres unmarked),1.35%
8,COc1ccc(CCNC(=O)COC(=O)/C=C/c2cccs2)cc1OC,11.7%
9,CC(NS(=O)(=O)c1cccc(S(=O)(=O)c2ccccc2)c1)C(=O)O (centres unmarked),7.71%
10,C=CCNC(=S)N1CCN(CCN=Cc2c(C)[nH]n(-c3ccc([N+](=O)[O-])cc3)c2=O)CC1,-27.3%
11,Cc1ccc(NC(=S)NNC(=O)C2CC2c2ccc(C)cc2)cc1 (centres unmarked),-10.4%
12,COc1cc(NC(=O)C2CC(=O)N(Cc3ccco3)C2)cc(OC)c1 (centres unmarked),2.39%
13,CCc1ccccc1NC(=O)c1ccc(Cn2cc([N+](=O)[O-])cn2)cc1,-3.78%
14,c1ccc(CN2CCC(Nc3nc(-c4cccs4)nc4ccccc34)CC2)cc1,10.5%
15,Br.CCn1c2c(c(=N)c3ccccc31)CCC2,12%
16,O=C(O)C(=O)O.O=[N+]([O-])c1ccc(S(=O)(=O)N2CCN(Cc3c[nH]c4ccccc34)CC2)cc1,-10.1%
17,O=C(O)c1cccc(N2C(=O)CSC2=S)c1,11.7%
18,Cc1[nH]c2ccccc2c1C(=O)CN1CCCC1,7.66%
19,Cc1cc(N2CCN(C)CC2)n2nc(-c3ccc(Cl)cc3)nc2n1,-67.2%
20,c1ccc(CN2CCC(Nc3nc(-c4ccccc4)nc4ccccc34)CC2)cc1,4.83%
